Data from PubChem BioAssay AID1441 (NMMLSC, 2008).
Out of some 220,000 compounds screened, about 830 (0.38%) were called active. This is one part of a sample in which actives are shown more often than they occur. The rule behind the calls is not given here.

These compounds were tested against Regulator of G-protein signaling 16 (Homo sapiens) + Guanine nucleotide-binding protein G(o) subunit alpha (Homo sapiens) (UniProt O15492+P09471) (assay: RGS16-Galphao interaction inhibitors and enhancers – biochemical, human proteins, multiplexed bead flow cytometry, primary screen (AID 1441;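 note: Galphao activated by GDP with aluminum fluoride before binding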)). Details: bead-based flow cytometry RGS16-Galphao binding, fluorescence; at 10 µM; actives lie on both sides.
Regulator of G-protein signaling 16 (Homo sapiens) + Guanine nucleotide-binding protein G(o) subunit alpha (Homo sapiens), sequence (O15492 whole entry, looked up): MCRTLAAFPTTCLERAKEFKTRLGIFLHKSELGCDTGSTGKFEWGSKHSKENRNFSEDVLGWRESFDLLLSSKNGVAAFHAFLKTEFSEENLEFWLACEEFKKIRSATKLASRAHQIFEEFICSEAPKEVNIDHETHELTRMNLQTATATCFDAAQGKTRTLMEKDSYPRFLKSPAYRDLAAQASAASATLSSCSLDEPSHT
Regulator of G-protein signaling 16 (Homo sapiens) + Guanine nucleotide-binding protein G(o) subunit alpha (Homo sapiens), sequence (P09471 whole entry, looked up): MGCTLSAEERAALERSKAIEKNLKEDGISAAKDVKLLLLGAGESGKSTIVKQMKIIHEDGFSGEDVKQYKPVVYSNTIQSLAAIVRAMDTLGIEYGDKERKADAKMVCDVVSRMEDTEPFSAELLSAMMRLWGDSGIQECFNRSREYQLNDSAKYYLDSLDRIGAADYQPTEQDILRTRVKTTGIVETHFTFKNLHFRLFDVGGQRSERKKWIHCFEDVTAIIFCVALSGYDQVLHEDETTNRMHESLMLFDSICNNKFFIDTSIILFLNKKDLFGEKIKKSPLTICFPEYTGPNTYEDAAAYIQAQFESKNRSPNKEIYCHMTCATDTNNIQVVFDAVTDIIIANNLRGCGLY

SMILES | binding response (% of control)
COc1ccc(CCNC(=O)C(=O)Nc2ccc3nc4n(c(=O)c3c2)CCCCC4)cc1OC | 105% (inactive)
O=C(O)C#Cc1cccc2ccccc12 | 103% (inactive)
CC1Cc2ccccc2N1CC(=O)Nc1ccc(S(N)(=O)=O)cc1 (stereo not given) | 93.2% (inactive)
Cc1cc(C)cc(N(C(C)C(=O)Nc2c(C)n(C)n(-c3ccccc3)c2=O)S(C)(=O)=O)c1 (stereo not given) | 109% (inactive)
CC1CCN(Cc2nc(-c3ccc(Cl)cc3)no2)CC1 | 108% (inactive)
CCc1ccc(NC(=O)CSc2nc3ccccc3c(=O)n2CCN2CCOCC2)cc1 | 97.8% (inactive)
O=C(NCCCn1ccnc1)C(=O)NCC1OCCN1S(=O)(=O)c1cc(F)ccc1F (stereo not given) | 105% (inactive)
Cc1cc(C)cc(N(CC(=O)Nc2c(C)n(C)n(-c3ccccc3)c2=O)S(C)(=O)=O)c1 | -28.4% (active)
COc1ccccc1-n1cn[nH]c1=S | 102% (inactive)
CCCC[C@@H]1CN=C(N)N1CCc1cc(C(F)(F)F)cc(C(F)(F)F)c1 | 100% (inactive)
CCOc1ccccc1NC(=O)CCN1CCN(S(=O)(=O)c2ccc(OC)cc2)CC1 | 102% (inactive)
FC(F)Oc1ccccc1C1CC(c2ccc(Br)s2)Nc2ncnn21 (stereo not given) | 215% [activator] (active)
COc1ccc(-c2nn(-c3ccccc3)cc2C(=O)Nc2nc(CC(C)=O)ns2)cc1 | 95.8% (inactive)
Clc1ccc2nc(CSc3ccccc3)cn2c1 | 169% (inactive)
CCC(=O)Nc1c(S(=O)(=O)c2ccccc2)c2nc3ccccc3nc2n1Cc1ccccc1 | 13.9% (active)
CCOc1cc(CNCc2ccccn2)ccc1OCC(=O)NC(C)(C)C | 103% (inactive)
Oc1ccc2ccccc2c1N=Nc1nccs1 | 99.9% (inactive)
Nc1ccc(C(=O)OCC(=O)NC2CCCc3ccccc32)cc1[N+](=O)[O-] (stereo not given) | 98.8% (inactive)
COc1ccc2c(c1)C(=C(C#N)C#N)C(=O)N2CCc1ccccc1 | 113% (inactive)
COc1ccc(NS(=O)(=O)c2ccc(NC(=S)NC(=O)CC(C)C)cc2)cc1 | 98.4% (inactive)
CN1C=CC=C/C1=C1\SC(=S)N(Cc2ccccc2)C1=O | 100% (inactive)
O=C(Nc1cccnc1Oc1ncnc2cc(Cl)ccc12)c1ccc(F)cc1 | 102% (inactive)
Cc1ccc(Cl)cc1NC(=S)N(CCN(C)C)Cc1cccs1 | 99.5% (inactive)
Cc1ccc(SCCC(=O)OCC(=O)Nc2ncc(Cl)cc2Cl)cc1 | 106% (inactive)
CCOC(=O)CSc1nc2c(c(=O)n(Cc3ccccc3Cl)c(=O)n2C)n1C | -55.5% (active)
